High-throughput results (PubChem BioAssay)
Only a selection was taken, and hits are over-represented in it overall.
Measles inh: inhibitors of measles virus growth in infected cells. infected Vero cells, GFP fluorescence, 64 h; hits give low values. z-score (concentration not given with the values). actives 0.1% (n = 33,000). AID 745; in the data active = z-score below about -3
* = called active by the depositor.

SMILES	Measles inh
CCOC(=O)C1C2NC(=S)N(c3ccc(C)cc3)C1(C)Oc1ccccc12 (configuration not stated)	1.2
Cc1ccc(-n2c(C=Cc3ccccc3)nc3ccccc3c2=O)c(C)c1	-0.69
Cc1ccc(-n2c(C=Cc3cccc(F)c3)nc3ccccc3c2=O)c(C)c1	-3.2*
COc1ccc(C=Cc2nc3ccccc3c(=O)n2-c2ccc(C)cc2C)cc1	0.2
CCCCNC(=O)CN1C(=O)CN=C(c2ccccc2)c2cc(Cl)ccc21	-1.1
